Molecules are shown by their SMILES. Records with an inconclusive call do not appear. A number with no mark means an inactive call. The source made the active and inactive calls. The call rests on the fitted dose curve; in most records, active means well fitted inhibition curve with a large enough effect; inconclusive means small, poorly fitted or top-dose-only effect; inactive means flat fitted curve, though single readings scatter.

Our source for the max response and outcome values is PubChem BioAssay (NCATS).

One test has as its system CRL-7250. Kind of test: Cytotoxic Profiling of Annotated Libraries Using Quantitative High-Throughput Screening (AID 1296008). Further: nearly all actives have a fitted effect of over 60% in size. The following applies: Five cell lines viability, CellTiter-Glo ATP luminescence, 48-72 h; max response: active compounds read low. Put shortly: (§1)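 Cytotoxicity was measured as CellTiter-Glo ATP luminescence, read after 10 min at room temperature. Compound treatment of the cells lasted 48 or 72 hr at 37 degrees Celsius in a qHTS format.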
In general terms: In ATP-based viability assays light output follows the ATP content of the culture.

For a further test, the system named is HEK293. The description is as above. The following applies: Five cell lines viability, CellTiter-Glo ATP luminescence, 48-72 h; max response: active compounds read low. Put shortly:
as §1
On the % scale 0 is the no-effect control and ±100 the full control effect.

For `CCNC(=O)C1OC(n2cnc3c(N)nc(NCCc4ccc(CCC(=O)O)cc4)nc32)C(O)C1O` (stereo unspecified), the max response in the test on CRL-7250 was -14.2%; with HEK293 it was 0.517%.

Consider `CCOCCOC(=O)/C=C/c1ccc(OC)cc1`, for which the max response with CRL-7250 was -7.76%. In addition, in the test with HEK293, the outcome was inactive.

With `CC(O)CO[C@@H]1O[C@H](CO)[C@@H](O)[C@H](O)[C@H]1O` (stereo partly specified), the max response in the test with CRL-7250 was -3.19%; with HEK293, -61.7%.

Consider `O=C1CCC(=O)N(O)CCCCCNC(=O)CCC(=O)N(O)CCOCCNC(=O)CCC(=O)N(O)CCCCCN1`, for which the max response in the test on CRL-7250 was -5.63%; in the test with HEK293 it was 1.01%.

`CCC(=O)O[C@H]1C(C)(C)[C@H]([C@@H](O)C(=O)OC)[C@]2(C)C(=O)[C@@]1(O)[C@H]1O[C@]13C1CC(=O)O[C@@H](c4ccoc4)[C@]1(C)CCC32` (stereo partly specified): the max response is 0.287% in the test on CRL-7250 and -1.59% in the test with HEK293.

As for `CC1(C)C2CC=C(COC3OC(COC4OCC(O)(CO)C4O)C(O)C(O)C3O)C1C2` (stereo unspecified), the result with CRL-7250 was inactive. Besides, the max response with HEK293 was -3.04%.

`COc1cc(/C=C/C(=O)O[C@H]2[C@H](O)[C@@H](CO)O[C@@]2(CO)O[C@H]2O[C@H](CO)[C@@H](O)[C@H](O)[C@H]2O)ccc1O`: the max response in the test on CRL-7250 was 3.83%; in the test with HEK293, 0.588%.

As to `CCCCNc1ccc(-c2ccc(CN3CCOCC3)cn2)c(NC2CCC(O)CC2)c1` (stereo unspecified), the result in the test on CRL-7250 was inactive. In the test with HEK293, the max response was -7.2%.

For `CCC(O)(C(=O)OCc1ccccc1NC(=O)CCC(=O)O)C(C)O` (stereo unspecified), the outcome with CRL-7250 was inactive. The max response in the test on HEK293 was -0.446%.

With `C[C@@H]1CN(Cc2ncccn2)C[C@H]1c1nc2c(cnn2C2CCOCC2)c(=O)[nH]1`, the max response in the test on CRL-7250 is 1.7%; with HEK293, -4.3%.

Take `CC(C)(O)C1CCC(C)(C2CCC3(C)C4CCC5C(C)(C(=O)OC6OC(CO)C(O)C(O)C6O)C(O)CC(O)C56CC46CCC23C)O1` (stereo unspecified): in the test with CRL-7250, the compound was classed as inactive. For the same compound, the max response in the test with HEK293 was 0.689%.

`CC1(C)CCCC2(C)C(C(=O)O)=CCC12` (stereo unspecified): the max response in the test on CRL-7250 is -16.1%; with HEK293, -1.36%.

Regarding `C=C[C@H]1[C@H](O[C@@H]2O[C@H](CO)[C@@H](O)[C@H](O)[C@H]2O)OC=C(C(=O)OC)[C@H]1C/C=C(/C=O)[C@@H]1C(C(=O)OC)=CO[C@@H](O[C@@H]2O[C@H](CO)[C@@H](O)[C@H](O)[C@H]2O)[C@@H]1C=C`, the values for the max response with CRL-7250 and in the test with HEK293 were -8.61% and -29.3%, respectively.
